# Results reported in PubChem BioAssay (Tox21).
# Unmarked numbers belong to inactive results. Inconclusive results are not listed. Entries that show only a call come without a potency. Active and inactive are the calls of the source. Unless noted, calls follow the shape of the dose curve; as a rule, active = well fitted curve in the direction sought with a large enough effect in the repeat runs; inconclusive = weak or mixed curves; inactive = no such curve, though single readings can be large; an effect the other way counts as inactive or inconclusive.
# Tests used:
# [1] = biological target: Nuclear receptor subfamily 1 group I member 3 (Homo sapiens) (UniProt Q14994); assay: qHTS assay to identify small molecule agonists of the constitutive androstane receptor (CAR) signaling pathway (AID 1224839); also: nearly all actives have a fitted effect of over 15% in size
# Nuclear receptor subfamily 1 group I member 3 (Homo sapiens), sequence (Q14994 whole entry, looked up): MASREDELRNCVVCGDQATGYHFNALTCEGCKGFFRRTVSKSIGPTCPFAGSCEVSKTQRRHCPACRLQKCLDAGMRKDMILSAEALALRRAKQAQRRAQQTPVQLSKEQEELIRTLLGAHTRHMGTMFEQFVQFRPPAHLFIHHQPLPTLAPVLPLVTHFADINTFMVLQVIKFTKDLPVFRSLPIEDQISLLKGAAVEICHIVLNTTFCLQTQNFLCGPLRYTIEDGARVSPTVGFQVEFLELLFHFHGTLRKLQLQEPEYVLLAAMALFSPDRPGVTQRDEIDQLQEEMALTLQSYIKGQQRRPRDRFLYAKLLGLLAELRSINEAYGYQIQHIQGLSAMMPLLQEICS
# In short: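 Double-stable HepG2 cells (hCAR, CYP2B6-2.2kb) seeded 4 h before compound addition. Exposure 24 h with 0.75 uM PK11195 final. Luciferase detected by ONE-Glo.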
# [2] = qHTS assay to identify small molecule antagonists of the estrogen related receptor signaling pathway with the pleiotropic PPARgamma coactivator (PGC) from Tox21 10K library - cell viability counter screen (AID 1224840; active = well fitted cell-killing curve with a large enough effect in the repeat runs, not every such curve was filed as active; also: nearly all actives have a fitted effect of over 40% in size)
# In short: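 Readout: fluorescence intensity from CellTiter-Fluor after 30 min at 37 C/5% CO2. Preceded by 17.5 h treatment of PGC/ERR cells with DMSO-dissolved compounds, added 6 h post-seeding.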
# [3] = qHTS assay to identify small molecule agonists of the estrogen related receptor signaling pathway with the pleiotropic PPARgamma coactivator (PGC) from Tox21 10K library (AID 1224842); also: nearly all actives have a fitted effect of over 15% in size; also: potency is read from the fitted curve at half-maximal effect
# In short: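 PGC/ERR reporter cell line, 2,000 cells per well, incubated 6 h at 37 C before 23 nL compound in DMSO was added. After 18 h at 37 C, One-Glo luminescence read following 30 min at room temperature.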
# [4] = qHTS assay to identify small molecule agonists of the hypoxia (HIF-1) signaling pathway - cell viability counter screen (AID 1224844; calls by dose curve; also: nearly all actives have a fitted effect of over 50% in size; also: potency is read from the fitted curve at half-maximal effect)
# In short: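 In this counter screen, HRE-bla ME-180 cell viability after 17 hrs of compound exposure at 37C was read by CellTiter-Glo luminescence, multiplexed with the beta-lactamase reporter measurement.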
# [5] = qHTS assay to identify small molecule agonists of the hypoxia (HIF-1) signaling pathway (AID 1224846; active = well fitted activation curve with a large enough effect in the signal ratio in the repeat runs, not every such curve was filed as active; the % refers to the signal ratio)
# In short: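 ME-180 HRE-bla reporter cells; compounds in DMSO, 17 h at 37C; read-out beta-lactamase via CCF4-AM FRET.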
# [6] = qHTS assay to identify small molecule agonists of H2AX - cell viability counter screen (AID 1224847; calls by dose curve; also: nearly all actives have a fitted effect of over 30% in size; also: potency is read from the fitted curve at half-maximal effect)
# In short: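 Quantitative HTS viability measurement: CHO-K1 wild-type cells in serum (10% FBS) medium, short 3 hr drug exposure at 37C with 0.76% DMSO, CellTiter-Glo luminescent detection.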
# [7] = qHTS assay to identify small molecule antagonists of the estrogen related receptor (ERR) signaling pathway from Tox21 library (AID 1224848); also: nearly all actives have a fitted effect of over 50% in size
# In short: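 Compounds dissolved in DMSO are pin-transferred onto ERR reporter cells (2,000 per well) that have settled for 6 h at 37 C. Plates then incubate 18 h at 37 C before ONE-Glo luciferase reagent and a luminescence read 30 min later.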
# [8] = qHTS assay to identify small molecule agonists of the estrogen related receptor (ERR) signaling pathway from Tox21 library (AID 1224849; calls by dose curve; also: nearly all actives have a fitted effect of over 15% in size); conditions: ERR reporter cell line, ONE-Glo luciferase, 18 h; at 92.4 µM (top of the series) unless noted
# In short: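 Luciferase activity in ERR pathway reporter cells served as the agonist readout; exposure lasted 18 h at 37 C, with ONE-Glo detection after 30 min at room temperature.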
# [9] = qHTS RealTime-Glo MT Cell Viability Assay in HepG2 cells - 24 hour (AID 1224867); also: nearly all actives have a fitted effect of over 50% in size; also: potency is read from the fitted curve at half-maximal effect
# In short: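 HepG2 cells were seeded at 600 cells/well together with NanoLuc luciferase and a cell-permeant prosubstrate, preincubated 5 h at 37 C/5% CO2, then pin-dosed with compounds in DMSO. Nonlytic luminescence from viable cells was read at each time point.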
# [10] = qHTS RealTime-Glo MT Cell Viability Assay in HEK293 cells - 32 hour (AID 1224868); also: nearly all actives have a fitted effect of over 50% in size; also: potency is read from the fitted curve at half-maximal effect
# In short: (§1)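 HEK293 cells were seeded at 600 cells/well together with NanoLuc luciferase and cell-permeant prosubstrate, preincubated 5 h at 37 C/5% CO2, then given compound in DMSO by pintool. Luminescence from viable-cell prosubstrate reduction was read repeatedly over 40 h.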
# [11] = A CellTox Green Cytotoxicity Assay to monitor cytotoxicity in HEK293 cells - 0 hour (AID 1224869); also: nearly all actives have a fitted effect of over 50% in size
# In short: (§2)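 Real-time, in one plate: 600 HEK293 cells/well with dead-cell DNA dye, pinned compound after 5 h, 37 C incubation over 40 h; viable cells give no appreciable fluorescence.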
# [12] = qHTS RealTime-Glo MT Cell Viability Assay in HepG2 cells - 40 hour (AID 1224870); also: nearly all actives have a fitted effect of over 50% in size; also: potency is read from the fitted curve at half-maximal effect
# In short: (§3)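 HepG2 cells (600/well) mixed with RealTime-Glo MT reagent, settled 5 h at 37 C/5% CO2 before compound addition. Nonlytic NanoLuc luminescence from viable-cell prosubstrate reduction read repeatedly during 40 h treatment at 37 C.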
# [13] = qHTS RealTime-Glo MT Cell Viability Assay in HEK293 cells - 16 hour (AID 1224872); also: nearly all actives have a fitted effect of over 50% in size; also: potency is read from the fitted curve at half-maximal effect
# In short: as §1
# [14] = qHTS RealTime-Glo MT Cell Viability Assay in HepG2 cells - 8 hour (AID 1224873); also: nearly all actives have a fitted effect of over 55% in size; also: potency is read from the fitted curve at half-maximal effect
# In short: as §3
# [15] = qHTS RealTime-Glo MT Cell Viability Assay in HEK293 cells - 40 hour (AID 1224874); conditions: RealTime-Glo luminescence; max response: stronger effect = lower value; also: nearly all actives have a fitted effect of over 50% in size; also: potency is read from the fitted curve at half-maximal effect
# In short: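 Kinetic, non-lysing viability readout. Seed HEK293 (600/well) with reagent, incubate 5 h at 37 C/5% CO2, pin 23 nL compound in DMSO, incubate at 37 C, read luminescence at 0, 8, 16, 24, 32, 40 h.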
# [16] = biological target: Nuclear receptor subfamily 1 group I member 3 (Homo sapiens) (UniProt Q14994); assay: qHTS assay to identify small molecule antagonists of the constitutive androstane receptor (CAR) signaling pathway (AID 1224838); also: nearly all actives have a fitted effect of over 40% in size
# In short: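 Inhibition of CITCO-driven (50 nM final) CYP2B6 reporter expression is measured in HepG2 cells stably carrying hCAR. Fifteen compound concentrations are applied for 24 h at 37 C, followed by luciferase luminescence.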
# [17] = qHTS assay to identify small molecule agonists of H2AX (AID 1224845; active = well fitted activation curve with a large enough effect in the signal ratio in the repeat runs, not every such curve was filed as active; the % refers to the signal ratio)
# In short: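 Wild-type CHO-K1 cells, plated overnight, exposed 3hr at 37C to 15 concentrations (0.76% DMSO final). Lysed, then HTRF anti-pH2AX (S139) cryptate and anti-H2AX-d2 antibodies, 24 hr room temperature; 665/620 nm emission read.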
# [18] = A CellTox Green Cytotoxicity Assay to monitor cytotoxicity in HEK293 cells - 40 hour (AID 1224871); also: nearly all actives have a fitted effect of over 45% in size; also: potency is read from the fitted curve at half-maximal effect
# In short: as §2
# [19] = qHTS assay to identify small molecule antagonists of the estrogen related receptor signaling pathway with the pleiotropic PPARgamma coactivator (PGC) from Tox21 10K library (AID 1224841; call rule not given here)
# In short: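 One-Glo luminescence, measured after half an hour at room temperature, quantified reporter output of PGC/ERR cells. These had been plated at 2,000 per well, incubated 6 h, dosed with compounds in DMSO, then kept 18 h at 37 C.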
# [20] = biological target: Thyrotropin receptor (Homo sapiens) (UniProt P16473); assay: qHTS assay to identify small molecule agonists of the thyroid stimulating hormone receptor (TSHR) signaling pathway (AID 1224843; calls by dose curve; also: nearly all actives have a fitted effect of over 45% in size)
# Thyrotropin receptor (Homo sapiens), sequence (P16473 whole entry, looked up): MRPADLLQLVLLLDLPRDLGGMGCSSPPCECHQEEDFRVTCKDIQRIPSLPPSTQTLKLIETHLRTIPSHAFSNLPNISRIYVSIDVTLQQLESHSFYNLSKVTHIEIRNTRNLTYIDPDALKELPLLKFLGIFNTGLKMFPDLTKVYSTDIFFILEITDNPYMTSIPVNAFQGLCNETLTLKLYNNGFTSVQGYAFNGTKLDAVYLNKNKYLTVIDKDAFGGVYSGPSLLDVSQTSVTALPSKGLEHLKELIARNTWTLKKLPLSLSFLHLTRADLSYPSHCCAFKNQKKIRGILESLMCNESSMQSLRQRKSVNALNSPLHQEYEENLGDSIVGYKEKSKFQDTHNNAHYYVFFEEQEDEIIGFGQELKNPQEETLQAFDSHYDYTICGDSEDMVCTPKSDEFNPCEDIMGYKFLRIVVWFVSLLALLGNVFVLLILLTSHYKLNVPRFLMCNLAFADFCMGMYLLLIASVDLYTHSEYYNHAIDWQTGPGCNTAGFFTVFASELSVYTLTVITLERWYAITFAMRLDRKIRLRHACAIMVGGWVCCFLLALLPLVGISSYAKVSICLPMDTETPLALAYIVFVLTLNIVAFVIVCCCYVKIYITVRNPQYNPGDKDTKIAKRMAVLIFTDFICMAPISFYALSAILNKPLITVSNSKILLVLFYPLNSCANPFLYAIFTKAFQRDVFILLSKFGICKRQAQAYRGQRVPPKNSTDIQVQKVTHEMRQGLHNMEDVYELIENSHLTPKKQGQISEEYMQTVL
# In short: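 HEK293/TSHR, 800 cells/well; cpd 30 min RT; add cAMP-d2 + anti-cAMP-cryptate, 1 h RT; fluorescence read on plate reader. 15-pt titration, n=3.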
smiles,measurement,setting,value
C=CC(=O)O[C@H]1C[C@@H]2CC[C@@]1(C)C2(C)C,Potency,[1],inactive
same,Potency,[2],inactive
same,Potency,[3],inactive
same,Potency,[4],inactive
same,Potency,[5],inactive
same,Potency,[6],inactive
same,Potency,[7],inactive
same,"activity change, positive = activation",[8],1.18%
same,Potency,[9],inactive
same,Potency,[10],inactive
same,Potency,[11],inactive
same,Potency,[12],inactive
same,Potency,[13],inactive
same,Potency,[14],inactive
same,max response,[15],3.56%
O=C1OC(=O)c2cc(-c3ccc4c(c3)C(=O)OC4=O)ccc21,Potency,[16],inactive
same,Potency,[1],inactive
same,Potency,[4],inactive
same,Potency,[17],inactive
same,Potency,[5],inactive
same,Potency,[6],inactive
same,Potency,[9],inactive
same,Potency,[10],inactive
same,Potency,[11],inactive
same,Potency,[12],inactive
same,Potency,[18],inactive
same,Potency,[13],inactive
same,Potency,[14],inactive
CCCCCCCCCCCCCCCCC(C(=O)O)C(O)(CC(=O)O)C(=O)O (configuration not stated),Potency,[1],inactive
same,Potency,[2],inactive
same,Potency,[19],inactive
same,Potency,[3],inactive
same,Potency,[20],inactive
same,Potency,[6],inactive
same,Potency,[7],inactive
same,"activity change, positive = activation",[8],-3.01% [at 42.5 µM]
same,Potency,[9],inactive
same,Potency,[10],inactive
same,Potency,[11],inactive
same,Potency,[12],inactive
same,Potency,[18],inactive
same,Potency,[13],inactive
CCc1c(C)cc(N)c(CC)c1N,Potency,[16],inactive
same,Potency,[3],inactive
same,Potency,[20],inactive
same,Potency,[4],inactive
same,Potency,[17],inactive
same,Potency,[5],inactive
same,Potency,[6],inactive
same,Potency,[7],inactive
same,"activity change, positive = activation",[8],-1.89%
same,Potency,[9],inactive
same,Potency,[10],inactive
same,Potency,[11],inactive
same,Potency,[12],inactive
same,Potency,[18],inactive
same,Potency,[13],inactive
same,Potency,[14],inactive
same,max response,[15],1.8%
O=C(c1ccccc1)c1ccc(Cl)cc1,Potency,[16],inactive
same,Potency,[2],inactive
same,Potency,[20],inactive
same,Potency,[4],inactive
same,Potency,[5],inactive
same,Potency,[6],inactive
same,Potency,[9],inactive
same,Potency,[10],inactive
same,Potency,[11],inactive
same,Potency,[12],inactive
same,Potency,[18],inactive
same,Potency,[13],inactive
same,Potency,[14],inactive
CC(Cc1ccc(O)c(O)c1)C(C)Cc1ccc(O)c(O)c1 (configuration not stated),Potency,[16],inactive
same,Potency,[3],inactive
same,Potency,[20],inactive
same,Potency,[4],inactive
same,"activity change, positive = activation",[8],-42.5%
same,Potency,[9],43.6 µM (active)
same,Potency,[10],34.7 µM (active)
same,Potency,[11],inactive
same,Potency,[18],inactive
same,Potency,[13],49 µM (active)
same,Potency,[15],38.9 µM (active)
Oc1ccc2c(c1)CCC2,Potency,[16],inactive
same,Potency,[2],inactive
same,Potency,[19],inactive
same,Potency,[3],inactive
same,Potency,[17],inactive
same,Potency,[5],inactive
same,Potency,[6],inactive
same,Potency,[7],inactive
same,"activity change, positive = activation",[8],7.55%
same,Potency,[9],inactive
same,Potency,[10],inactive
same,Potency,[11],inactive
same,Potency,[12],inactive
same,Potency,[18],inactive
same,Potency,[13],inactive
same,max response,[15],-3.07%
CN1CC[C@H](c2c(O)cc(O)c3c(=O)cc(-c4ccccc4Cl)oc23)[C@H](O)C1,Potency,[1],inactive
same,Potency,[2],inactive
same,Potency,[19],inactive
same,Potency,[3],0.531 µM (active)
same,Potency,[4],inactive
same,Potency,[17],inactive
same,Potency,[7],inactive
same,"activity change, positive = activation",[8],28.6% [at 42.5 µM]
same,Potency,[9],inactive
same,Potency,[10],0.19 µM (active)
same,Potency,[11],inactive
same,Potency,[12],inactive
same,Potency,[15],0.19 µM (active)
CCC1(C)C(=O)N(Cl)C(=O)N1Cl (configuration not stated),Potency,[1],inactive
same,Potency,[2],inactive
same,Potency,[3],inactive
same,Potency,[20],inactive
same,Potency,[5],inactive
same,Potency,[6],inactive
same,Potency,[7],inactive
same,"activity change, positive = activation",[8],-3.41%
same,Potency,[9],inactive
same,Potency,[10],inactive
same,Potency,[11],inactive
same,Potency,[12],inactive
same,Potency,[18],inactive
same,Potency,[13],inactive
same,max response,[15],2.78%
CC(C)(C)c1cc(CCC(=O)OCCSCCOC(=O)CCc2cc(C(C)(C)C)c(O)c(C(C)(C)C)c2)cc(C(C)(C)C)c1O,Potency,[1],inactive
same,Potency,[2],inactive
same,Potency,[3],inactive
same,Potency,[20],inactive
same,Potency,[4],inactive
same,Potency,[17],inactive
same,Potency,[5],inactive
same,Potency,[6],inactive
same,Potency,[7],inactive
same,"activity change, positive = activation",[8],-3.83% [at 42.5 µM]
same,Potency,[9],inactive
same,Potency,[10],inactive
same,Potency,[11],inactive
same,Potency,[18],inactive
same,Potency,[13],inactive
same,max response,[15],2.76%
CCOc1nc(F)cc2nc(S(=O)(=O)Nc3c(Cl)cccc3C(=O)OC)nn12,Potency,[1],inactive
same,Potency,[2],inactive
same,Potency,[20],inactive
same,Potency,[17],inactive
same,Potency,[5],inactive
same,Potency,[6],inactive
same,Potency,[9],inactive
same,Potency,[10],inactive
same,Potency,[11],inactive
same,Potency,[12],inactive
same,Potency,[18],inactive
same,Potency,[13],inactive
same,max response,[15],9.81%
CCCCCCCCCC[N+](C)(CCCCCCCCCC)CCC[Si](OC)(OC)OC,Potency,[16],inactive
same,Potency,[1],inactive
same,Potency,[4],54.9 µM (active)
same,Potency,[17],inactive
same,Potency,[6],50.5 µM (active)
same,Potency,[9],43.6 µM (active)
same,Potency,[10],27.5 µM (active)
same,Potency,[11],inactive
same,Potency,[12],43.6 µM (active)
same,Potency,[18],43.6 µM (active)
same,Potency,[13],27.5 µM (active)
same,Potency,[14],49 µM (active)
same,Potency,[15],27.5 µM (active)
CC/C=C(\C)C=O,Potency,[1],inactive
same,Potency,[2],inactive
same,Potency,[3],inactive
same,Potency,[20],inactive
same,Potency,[5],inactive
same,Potency,[6],inactive
same,Potency,[7],inactive
same,"activity change, positive = activation",[8],5.99%
same,Potency,[9],inactive
same,Potency,[10],inactive
same,Potency,[11],inactive
same,Potency,[12],inactive
same,Potency,[18],inactive
same,Potency,[13],inactive
same,Potency,[14],inactive
CCCCCCCCCCCC(=O)Cl,Potency,[1],inactive
same,Potency,[2],inactive
same,Potency,[20],inactive
same,Potency,[17],inactive
same,Potency,[5],inactive
same,Potency,[6],inactive
same,Potency,[9],inactive
same,Potency,[10],inactive
same,Potency,[12],inactive
same,Potency,[18],inactive
same,Potency,[13],inactive
same,Potency,[14],inactive
same,max response,[15],0.0053%
